# In PubChem BioAssay AID588382 (National Center for Advancing Translational Sciences (NCATS), 2011):
# About 150 (12%) of roughly 1,300 compounds were called active. Inconclusive results (about 30%) are left out. Calls come from the whole dose curve; as a rule, active = well fitted cell-killing curve with a large enough effect; inconclusive = small, poorly fitted or top-dose-only effect, or effect the other way; inactive = flat fitted curve, though single readings scatter. Shown is part of a subset that was picked to be rich in actives.
# Test: qHTS of small molecules that selectively kill Giardia lamblia: Hit Validation in HepG2 cytotox;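 note: compound exposure lasted overnight at 37 deg C; nearly all actives have a fitted effect of over 55% in size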;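 for activity change, negative = cytotoxicity: viability measured as cellular ATP by ATPLite luminescence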
# Conditions: cell viability; Potency: HepG2 cytotoxicity; series mostly up to 38.3 µM; activity change, negative = cytotoxicity: at the top concentration
# Description: Giardia lamblia is a human pathogen afflicting impoverished nations, and the most common cause of outbreaks of diarrhea in the United States. Giardia has been classified by the CDC as a category B bioterrorism organism. The favored anti giardiasis drugs in the US are metronidazole or tinidazole, compounds that have undesirable side effects. Moreover, increasing resistance to drug regimes and recurrence are a concern. It is thus clear that alternative drug treatments are needed.
# In a collaboration between the University of Maryland, College Park and the NIH Chemical Genomics Center, a bioluminescence Giardia viability assay based on the trophozoites' ATP content was developed. This assay is suitable for high throughput screening, and miniaturized the assay for compound screening in 1536-well plates. The goal of the project is to screen the Molecular Libraries Small Molecule Repository (MLSMR) for compounds that selectively kill Giardia trophozoites. This counterscreen looks at the toxicity of the compounds against the human HepG2 cell line.
# NIH Chemical Genomics Center [NCGC]
# NIH Molecular Libraries Probe Centers Network [MLPCN]
# Assay Submitter (PI): Osnat Herzberg, University of Maryland, College Park, MD.
# 4 uL of HepG2 cells ae dispensed into white 1536-well plates. They are incubated overnight at 37 deg C and then 23 nL of compounds are transferred to the wells with a pintool. Plates are incubated overnight at 37 deg C. 2 uL of ATPLite is added and the plates are incubated for 15 min at room temperature before they are read on the ViewLux for luminiescence.
# % is set by controls: 0 for no effect and ±100 for the full control effect; potency is the fitted concentration of half-maximal effect.
SMILES,Potency,"activity change, negative = cytotoxicity"
C=CC1CN2CCC1CC2[C@@H](OC(=O)c1ccc(OC)cc1)c1ccnc2ccccc12 (stereo not given in full),–,8.63% (inactive)
C[C@H]1C[C@@H](C)C(=O)[C@@H]([C@H](O)CC2CC(=O)NC(=O)C2)C1,–,-7.21% (inactive)
CN1CCN(c2ccc([N+](=O)[O-])c3cccnc23)CC1,–,10.1% (inactive)
CCOc1ccc(-n2c(-c3cccs3)nc3ccccc3c2=O)cc1,–,-8.26% (inactive)
O=[N+]([O-])c1cc([As](=O)(O)O)ccc1O,–,-5.69% (inactive)
C[N+]12CCC(CC1)C(=C(c1ccccc1)c1ccccc1)C2,–,5.87% (inactive)
O=[N+]([O-])c1ccc(-c2ccccc2)c([As](=O)(O)O)c1,–,13.1% (inactive)
CCOC(=O)C1CCCN(c2ccc([N+](=O)[O-])c3nonc23)C1 (stereo not given),–,21% (inactive)
O=[N+]([O-])c1ccc(O)c([N+](=O)[O-])c1,–,9.5% (inactive)
CC(C)(O)C1C2OC(=O)C1C1(O)CC3OC34C(=O)OC2C14C (stereo not given),–,16.7% (inactive)
O=c1c2ccccc2nc(/C=C/c2ccc(O)cc2)n1-c1cccc(O)c1,–,11.7% (inactive)
CCCCn1c(=O)c(C(=O)NCc2ccccc2OC)c(O)c2ccccc21,–,-9.37% (inactive)
[Hg+][c]1ccccc1,1.85 µM (active),–
COC1/C=C/C=C(\C)Cc2cc(O)c(Cl)c(c2)N(C)C(=O)CC(OC(=O)C(C)C)C2(C)OC2C(C)C2CC1(O)NC(=O)O2 (stereo not given),–,-0.0231% (inactive)
Cc1ccc(C(c2nnnn2Cc2ccccc2)N2CC=C(c3ccc(F)cc3)CC2)cc1 (stereo not given),–,-4.33% (inactive)
CNC(=O)Oc1cccc(-c2cn3cc(Cl)ccc3n2)c1,1.85 µM (active),–
CN(c1ccccc1)c1ccc([N+](=O)[O-])c2nonc12,–,11.3% (inactive)
Fc1ccc(C2NCCc3[nH]cnc32)cc1 (stereo not given),–,4.03% (inactive)

SMILES,Potency,"activity change, negative = cytotoxicity"
c1ccc2c(c1)[IH]c1ccccc1-2,0.0927 µM (active),–
Cc1nc2ccccc2c(=O)n1-c1cc([N+](=O)[O-])cc([N+](=O)[O-])c1,–,13.7% (inactive)
NC(=O)c1cc(N2CC2)c([N+](=O)[O-])cc1[N+](=O)[O-],–,3.35% (inactive)
COC(=O)c1nc(-c2ccc3c(n2)C(=O)C(N)=C(OC)C3=O)c(N)c(-c2ccc(OC)c(OC)c2O)c1C,1.04 µM (active),–
Cc1nc2c(=O)n(C)c(=O)nc-2n(C)n1,0.656 µM (active),–
C[C@@H]1C[C@@H]([C@H](O)CC2CC(=O)NC(=O)C2)C(=O)[C@@H](C)C1,–,-0.556% (inactive)
CC1=C(N2CC2)C(=O)C(CO)=C(N2CC2)C1=O,0.0656 µM (active),–
Cc1cc([N+](=O)[O-])c2ccccc2[n+]1[O-],1.17 µM (active),–
O=c1c2ccccc2nc(/C=C/c2ccc([N+](=O)[O-])o2)n1-c1ccc(O)cc1,3.69 µM (active),–
c1ccc2c(c1)[I+]c1ccccc1-2,0.0826 µM (active),–
NN=C(N)N,–,23.2% (inactive)
COC(COC(N)=O)C1=C(N2CC2)C(=O)C(C)=C(N2CC2)C1=O (stereo not given),0.185 µM (active),–
CN(C)C(=O)Oc1ccc(Br)c2ccccc12,–,4.5% (inactive)
CC(C)c1ccc(N=Nc2c(O)[nH]c(=O)[nH]c2=O)cc1,–,-4.42% (inactive)
CCn1nc(/C=C/c2ccccc2)nc2c(=O)n(C)c(=O)nc1-2,6.56 µM (active),–
CC1CN(c2ccc([N+](=O)[O-])c3cccnc23)CC(C)N1 (stereo not given),–,1.72% (inactive)
CC1CC(C)CC(C)C(O)C(C#N)=CC=CCC(C2CCCC2C(=O)O)OC(=O)CC(O)C(C)C1 (stereo not given),2.33 µM (active),–
